# Data reported in PubChem BioAssay AID1159580 (chemical genetic matrix, 2015).
# The campaign covered roughly 5,500 compounds. About 2,000 (36%) were called active. Not shown: some 18% with an inconclusive outcome. The list shows a part of the results. Values without a mark were called inactive. Rule as the data show it: active = normalized growth mostly below about 0.91 (no sharp cut-off); inconclusive = no clear call, values can overlap the other calls; inactive = mostly above about 0.92.
# Experiment: chemical genetic growth profiling, strain panel (AID 1159580);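 also: tested at 20 µM; growth read once vehicle control cultures reached saturation at 30 °C; 1 = growth at the plate median or of vehicle wells; lower values mean less growth of the strain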
# Conditions: growth OD
smiles,measurement,setting,value
O=[N+]([O-])c1cc([As](=O)(O)O)ccc1O,normalized growth,"S. cerevisiae deletion strains, locus YJR075W, strain HOC1, hits give low values",1
same,normalized growth,"S. cerevisiae deletion strains, locus YKL009W, strain mrt4, hits give low values",0.986
same,normalized growth,"S. cerevisiae deletion strains, locus YKL068W, hits give low values",0.96
same,normalized growth,"S. cerevisiae deletion strains, locus YKL085W, strain MDH1 (second series), hits give low values",0.484 (active)
same,normalized growth,"S. cerevisiae deletion strains, locus YKL085W, strain MDH1, hits give low values",0.484 (active)
same,normalized growth,"S. cerevisiae deletion strains, locus YKL160W, strain elf1, hits give low values",0.959
same,normalized growth,"S. cerevisiae deletion strains, locus YKL190W, strain CNB1, hits give low values",0.983
same,normalized growth,"S. cerevisiae deletion strains, locus YKR001C, strain vps1, hits give low values",0.232 (active)
same,normalized growth,"S. cerevisiae deletion strains, locus YKR091W, strain srl3, hits give low values",0.975
same,normalized growth,"S. cerevisiae deletion strains, locus YLL001W, strain dnm1, hits give low values",0.936
same,normalized growth,"S. cerevisiae deletion strains, locus YLL026W, hits give low values",0.97
same,normalized growth,"S. cerevisiae deletion strains, locus YLL041C, strain sdh2, hits give low values",0.965
same,normalized growth,"S. cerevisiae deletion strains, locus YLR027C, strain aat2, hits give low values",0.97
same,normalized growth,"S. cerevisiae deletion strains, locus YLR039C, strain RIC1, hits give low values",1.01
same,normalized growth,"S. cerevisiae deletion strains, locus YLR058C, strain SHM2, hits give low values",0.998
same,normalized growth,"S. cerevisiae deletion strains, locus YLR102C, strain apc9, hits give low values",0.243 (active)
same,normalized growth,"S. cerevisiae deletion strains, locus YLR113W, strain HOG1, hits give low values",1.02
same,normalized growth,"S. cerevisiae deletion strains, locus YLR221C, strain rsa3, hits give low values",1
same,normalized growth,"S. cerevisiae deletion strains, locus YLR258W, strain gsy2, hits give low values",0.975
same,normalized growth,"S. cerevisiae deletion strains, locus YLR262C, strain YPT6 (second series), hits give low values",0.948
same,normalized growth,"S. cerevisiae deletion strains, locus YLR262C, strain YPT6, hits give low values",1.02
same,normalized growth,"S. cerevisiae deletion strains, locus YLR268W, strain sec22, hits give low values",0.12 (active)
same,normalized growth,"S. cerevisiae deletion strains, locus YLR320W, strain mms22, hits give low values",0.984
same,normalized growth,"S. cerevisiae deletion strains, locus YLR330W, strain CHS5, hits give low values",0.988
same,normalized growth,"S. cerevisiae deletion strains, locus YLR342W, strain FKS1 (second series), hits give low values",1.07
same,normalized growth,"S. cerevisiae deletion strains, locus YLR342W, strain FKS1, hits give low values",0.978
same,normalized growth,"S. cerevisiae deletion strains, locus YLR357W, strain rsc2, hits give low values",0.92
same,normalized growth,"S. cerevisiae deletion strains, locus YLR370C, strain arc18, hits give low values",0.957
same,normalized growth,"S. cerevisiae deletion strains, locus YLR371W, strain rom2, hits give low values",0.152 (active)
same,normalized growth,"S. cerevisiae deletion strains, locus YLR384C, strain iki3, hits give low values",0.938
same,normalized growth,"S. cerevisiae deletion strains, locus YLR418C, strain cdc73, hits give low values",0.146 (active)
same,normalized growth,"S. cerevisiae deletion strains, locus YML016C, strain PPZ1, hits give low values",0.988
same,normalized growth,"S. cerevisiae deletion strains, locus YML032C, strain rad52, hits give low values",0.929
same,normalized growth,"S. cerevisiae deletion strains, locus YML120C, strain ndi1, hits give low values",0.969
same,normalized growth,"S. cerevisiae deletion strains, locus YML124C, strain tub3, hits give low values",0.329 (active)
same,normalized growth,"S. cerevisiae deletion strains, locus YMR058W, strain fet3, hits give low values",0.977
same,normalized growth,"S. cerevisiae deletion strains, locus YMR078C, strain ctf18, hits give low values",0.548 (active)
same,normalized growth,"S. cerevisiae deletion strains, locus YMR125W, strain sto1, hits give low values",0.943
same,normalized growth,"S. cerevisiae deletion strains, locus YMR129W, hits give low values",0.981
same,normalized growth,"S. cerevisiae deletion strains, locus YMR205C, strain PFK2, hits give low values",0.983
same,normalized growth,"S. cerevisiae deletion strains, locus YMR223W, strain ubp8, hits give low values",0.129 (active)
same,normalized growth,"S. cerevisiae deletion strains, locus YMR231W, strain pep5, hits give low values",0.951
same,normalized growth,"S. cerevisiae deletion strains, locus YMR263W, strain SAP30, hits give low values",0.99
same,normalized growth,"S. cerevisiae deletion strains, locus YMR307W, strain GAS1, hits give low values",1.05
same,normalized growth,"S. cerevisiae deletion strains, locus YNL067W, strain RPL9B, hits give low values",0.991
same,normalized growth,"S. cerevisiae deletion strains, locus YNL071W, strain lat1, hits give low values",0.973
same,normalized growth,"S. cerevisiae deletion strains, locus YNL128W, strain TEP1, hits give low values",0.976
same,normalized growth,"S. cerevisiae deletion strains, locus YNL153C, strain GIM3, hits give low values",0.958
same,normalized growth,"S. cerevisiae deletion strains, locus YNL183C, strain NPR1, hits give low values",0.971
same,normalized growth,"S. cerevisiae deletion strains, locus YNL209W, strain ssb2, hits give low values",0.974
same,normalized growth,"S. cerevisiae deletion strains, locus YNL233W, strain BNI4, hits give low values",1.01
same,normalized growth,"S. cerevisiae deletion strains, locus YNL248C, strain rpa49, hits give low values",0.918
same,normalized growth,"S. cerevisiae deletion strains, locus YNL250W, strain rad50, hits give low values",0.93
same,normalized growth,"S. cerevisiae deletion strains, locus YNL271C, strain bni1, hits give low values",0.532 (active)
same,normalized growth,"S. cerevisiae deletion strains, locus YNL298W, strain CLA4, hits give low values",0.877 (active)
same,normalized growth,"S. cerevisiae deletion strains, locus YNL307C, strain MCK1, hits give low values",0.0701 (active)
same,normalized growth,"S. cerevisiae deletion strains, locus YNL322C, strain KRE1 (second series), hits give low values",0.974
same,normalized growth,"S. cerevisiae deletion strains, locus YNL322C, strain KRE1, hits give low values",0.991
same,normalized growth,"S. cerevisiae deletion strains, locus YNR049C, strain mso1, hits give low values",0.945
same,normalized growth,"S. cerevisiae deletion strains, locus YNR052C, strain pop2, hits give low values",1.03
same,normalized growth,"S. cerevisiae deletion strains, locus YOL006C, strain TOP1, hits give low values",1.06
same,normalized growth,"S. cerevisiae deletion strains, locus YOL012C, strain htz1",0.214
same,normalized growth,"S. cerevisiae deletion strains, locus YOL147C, strain pex11, hits give low values",0.987
same,normalized growth,"S. cerevisiae deletion strains, locus YOR001W, strain rrp6, hits give low values",0.965
same,normalized growth,"S. cerevisiae deletion strains, locus YOR061W, strain CKA2, hits give low values",0.991
same,normalized growth,"S. cerevisiae deletion strains, locus YOR069W, strain VPS5, hits give low values",0.989
same,normalized growth,"S. cerevisiae deletion strains, locus YOR070C, strain gyp1, hits give low values",0.965
same,normalized growth,"S. cerevisiae deletion strains, locus YOR080W, strain dia2, hits give low values",0.961
same,normalized growth,"S. cerevisiae deletion strains, locus YOR083W, strain WHI5, hits give low values",0.975
same,normalized growth,"S. cerevisiae deletion strains, locus YOR106W, strain vam3, hits give low values",0.96
same,normalized growth,"S. cerevisiae deletion strains, locus YOR136W, strain idh2, hits give low values",0.147 (active)
same,normalized growth,"S. cerevisiae deletion strains, locus YOR144C, strain elg1, hits give low values",0.996
same,normalized growth,"S. cerevisiae deletion strains, locus YOR184W, strain ser1, hits give low values",0.0809 (active)
same,normalized growth,"S. cerevisiae deletion strains, locus YOR231W, strain MKK1, hits give low values",1.03
same,normalized growth,"S. cerevisiae deletion strains, locus YOR265W, strain rbl2, hits give low values",0.968
same,normalized growth,"S. cerevisiae deletion strains, locus YOR270C, strain vph1, hits give low values",0.952
same,normalized growth,"S. cerevisiae deletion strains, locus YOR290C, strain snf2, hits give low values",0.993
same,normalized growth,"S. cerevisiae deletion strains, locus YOR316C, strain cot1, hits give low values",0.171 (active)
same,normalized growth,"S. cerevisiae deletion strains, locus YPL051W, strain arl3, hits give low values",0.967
same,normalized growth,"S. cerevisiae deletion strains, locus YPL055C, strain LGE1, hits give low values",0.946
same,normalized growth,"S. cerevisiae deletion strains, locus YPL078C, strain atp4, hits give low values",0.951
same,normalized growth,"S. cerevisiae deletion strains, locus YPL106C, strain sse1, hits give low values",0.982
same,normalized growth,"S. cerevisiae deletion strains, locus YPL240C, strain hsp82, hits give low values",0.949
same,normalized growth,"S. cerevisiae deletion strains, locus YPL241C, strain CIN2, hits give low values",0.995
same,normalized growth,"S. cerevisiae deletion strains, locus YPL256C, strain CLN2, hits give low values",1.08
same,normalized growth,"S. cerevisiae deletion strains, locus YPR119W, strain clb2, hits give low values",0.288 (active)
same,normalized growth,"S. cerevisiae deletion strains, locus YPR141C, strain kar3, hits give low values",1
same,normalized growth,"S. cerevisiae deletion strains, locus YPR163C, strain tif3, hits give low values",0.0934 (active)
same,normalized growth,"S. cerevisiae deletion strains, locus YPR167C, strain met16, hits give low values",0.152 (active)
same,normalized growth,"S. cerevisiae deletion strains, strain wtn01, hits give low values",0.0828 (active)
same,normalized growth,"S. cerevisiae strains, strain wild type, hits give low values",0.997
